Results from PubChem BioAssay (Tox21).
Values joined by “and” are separate entries in the source; they are usually repeats but may differ in a detail not shown here. Identical values can stand only once. Records with an inconclusive call do not appear. A call without a number means that no potency is given here. Active and inactive are the calls of the source. Unless noted, calls follow the shape of the dose curve; as a rule, active = well fitted curve in the direction sought with a large enough effect in the repeat runs; inconclusive = weak or mixed curves; inactive = no such curve, though single readings can be large; an effect the other way counts as inactive or inconclusive.

Tests used:
[1] = qHTS assay to identify small molecule antagonists of the vitamin D receptor (VDR) signaling pathway - cell viability counter screen (AID 743225); also: nearly all actives have a fitted effect of over 50% in size
How it was run: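 Cytotoxicity toward the VDR-bla HEK 293T line was scored by ATP-based CellTiter-Glo luminescence, read in the wells already used for the beta-lactamase readout after 16 h compound treatment under 3 nM 1-alpha,25-dihydroxyvitamin D3 stimulation.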

[2] = qHTS assay to identify small molecule agonists of the NFkB signaling pathway (AID 1159509; active = well fitted curve in the direction sought with a large enough effect in the signal ratio in the repeat runs, not every such curve was filed as active; the % refers to the signal ratio; also: series mostly up to about 61 µM)
How it was run: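 NFkB-bla ME-180 cells with a beta-lactamase reporter under an NF-kB response element were plated overnight, treated with compounds in DMSO for 5 hr at 37 C, then loaded with FRET substrate for 1.5 hr at room temperature.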

[3] = qHTS assay to identify small molecule agonists of the NFkB signaling pathway - cell viability counter screen (AID 1159515; calls by dose curve; also: series mostly up to about 61 µM; nearly all actives have a fitted effect of over 55% in size)
How it was run: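 NFkB-bla ME-180 cells, 2,000/well, were plated overnight at 37 C, 5% CO2, then exposed to compounds in DMSO for 5 hr. After the bla FRET read, CellTiter-Glo was added to the same wells; luminescence was read after 30 min at room temperature.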

[4] = qHTS assay to identify small molecule agonists of the endoplasmic reticulum stress response signaling pathway (AID 1159516; active = well fitted activation curve with a large enough effect in the signal ratio in the repeat runs, not every such curve was filed as active; the % refers to the signal ratio)
How it was run: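 CellSensor ESRE-bla HeLa cells, carrying a beta-lactamase reporter driven by the ER stress response element, were plated overnight and exposed to compounds for 5 hr at 37 C. Reporter activity was read as FRET substrate fluorescence after 2 hr at room temperature.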

[5] = qHTS assay to identify small molecule agonists of the endoplasmic reticulum stress response signaling pathway - cell viability counter screen (AID 1159517; calls by dose curve; also: series mostly up to about 61 µM; nearly all actives have a fitted effect of over 50% in size)
How it was run: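 Luminescence readout: CellTiter-Glo, 30 min RT, same wells as the ESRE-bla reporter read. HeLa ESRE-bla, 1,500 cells/well, o/n 37 C; cpd 5 hr 37 C/5% CO2.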

[6] = qHTS assay to identify small molecule antagonists of the retinoid-related orphan receptor gamma (ROR-gamma) signaling pathway - cell viability counter screen (AID 1159520); also: nearly all actives have a fitted effect of over 50% in size
How it was run: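 Tet-on ROR gamma CHO cells (1,000/well) were plated 4 hr, given compounds in DMSO for 2 hr at 37 C, then induced with 1 uM final doxycycline for 16 hr. Viability was read as ATP by CellTiter-Glo luminescence after 30 min.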

[7] = qHTS assay to identify small molecule agonists of the AP-1 signaling pathway (AID 1159526; calls by dose curve)
[8] = qHTS assay to identify small molecule agonists of the RXR signaling pathway - cell viability counter screen (AID 1159529); also: series mostly up to about 77 µM; nearly all actives have a fitted effect of over 50% in size
How it was run: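 Tox21 10K compounds were tested for cytotoxicity against GeneBLAzer RXR-alpha HEK 293T cells grown in 2% charcoal-stripped FBS. Exposure lasted 16 hr at 37 C, 5% CO2; viability read by CellTiter-Glo luminescence.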

[9] = qHTS assay to identify small molecule antagonists of the retinoid acid receptor (RAR) signaling pathway - cell viability counter screen (AID 1159551); also: nearly all actives have a fitted effect of over 35% in size
How it was run: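 C3RL4 cells were seeded overnight at 37 C, then treated with compounds plus 1 uM (final) retinol for 6 h at 37 C. Viability was read as ATP by CellTiter-Glo luminescence after 30 min at room temperature.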

[10] = qHTS assay to identify small molecule antagonists of the retinoic acid receptor (RAR) signaling pathway (AID 1159552; also: nearly all actives have a fitted effect of over 50% in size)
How it was run: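 Overnight-plated C3RL4 reporter cells get compound, then retinol to 1 uM final; plates sit 6 hr at 37 C, 5% CO2. A luciferase reagent is added and light output recorded after 30 min at room temperature.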

[11] = qHTS assay to identify small molecule agonists of the retinoic acid receptor (RAR) signaling pathway (AID 1159553)
How it was run: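 C3RL4 cells carrying a RARE luciferase reporter were plated overnight at 37 C, then exposed to compounds in DMSO for 6 hr at 37 C and 5% CO2. Luminescence was read 30 min after luciferase reagent addition at room temperature.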

[12] = qHTS assay to identify small molecule antagonists of the estrogen related receptor (ERR) signaling pathway - cell viability counter screen (AID 1224818);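 also: series mostly up to about 46 µM; viability measured after 17.5 h of compound exposure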
How it was run: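 ERR reporter cells plated 6 h at 37 C/5% CO2, then compounds in DMSO pin-transferred and incubated 17.5 h at 37 C. Viability read as CellTiter-Fluor fluorescence after 30 min at 37 C.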

[13] = qHTS assay to identify small molecule antagonists of the estrogen related receptor (ERR) signaling pathway from Tox21 library - cell viability counter screen (AID 1224834); also: nearly all actives have a fitted effect of over 30% in size
How it was run: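 ERR reporter cells were plated 6 h before compound addition, then exposed to test compounds in DMSO for 17.5 h at 37 C. Viability was read as CellTiter-Fluor fluorescence after a 30-minute incubation at 37 C.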

[14] = target: Luciferin 4-monooxygenase (Photinus pyralis) (UniProt P08659); assay: qHTS assay to identify small molecule inhibitors of firefly luciferase (AID 1224835); also: nearly all actives have a fitted effect of over 25% in size; also: potency is read from the fitted curve at half-maximal effect
How it was run: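 Quantitative HTS format; KM concentrations of both substrates. Purified P. pyralis FLuc activity quantified from luminescence images.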

[15] = qHTS assay to identify small molecule agonists of the constitutive androstane receptor (CAR) signaling pathway - cell viability counter screen (AID 1224836); also: series mostly up to about 92 µM; nearly all actives have a fitted effect of over 45% in size
How it was run: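 Fluorescence from CellTiter-Fluor indicates live cells after 23 h exposure. The human hepatoma line expresses hCAR and a CYP2B6-2.2kb reporter. Incubation medium contains 0.75 uM PK11195 (final).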

[16] = qHTS assay to identify small molecule antagonists of the constitutive androstane receptor (CAR) signaling pathway - cell viability counter screen (AID 1224837); also: series mostly up to about 92 µM; nearly all actives have a fitted effect of over 45% in size
How it was run: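 HepG2 cells stably expressing hCAR and a CYP2B6-2.2kb reporter were plated and pre-incubated 4 hr at 37 C/5% CO2, then given compounds at 15 concentrations plus 50 nM CITCO (final). After 23 hr, viability was read by CellTiter-Fluor fluorescence.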

[17] = qHTS assay to identify small molecule agonists of the AP-1 signaling pathway - cell viability counter screen (AID 1159525; calls by dose curve; also: nearly all actives have a fitted effect of over 55% in size)
How it was run: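 ME-180 AP-1-bla, 2500 cells/well, Opti-MEM + 0.5% dialyzed FBS; overnight 37 °C; cpd 15-pt titration, 5 h 37 °C; CellTiter-Glo 30 min RT; luminescence read; normalised to TOAB and DMSO controls.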

[18] = target: Retinoic acid receptor RXR-alpha (Homo sapiens) (UniProt P19793); assay: qHTS assay to identify small molecule agonists of the RXR signaling pathway (AID 1159527; calls by dose curve; also: nearly all actives have a fitted effect of over 35% in size)
How it was run: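 Reporter activation is measured as beta-lactamase activity via FRET substrate cleavage (emission 460/530 nm) in HEK 293T cells expressing an RXR-alpha-driven bla construct, following 16 hr compound exposure at 37 C.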

[19] = qHTS assay to identify small molecule agonists of the vitamin D receptor (VDR) signaling pathway - cell viability counter screen (AID 743224)
How it was run: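 VDR-bla cells were preincubated 4 h at 37C/5% CO2, then exposed to compounds for 16 h. After the 2 h room-temperature bla FRET read, CellTiter-Glo was added to the same wells and luminescence read after 30 min.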

[20] = target: Nuclear receptor ROR-gamma (Homo sapiens) (UniProt P51449); assay: qHTS assay to identify small molecule antagonists of the retinoid-related orphan receptor gamma (ROR-gamma) signaling pathway (AID 1159521)
How it was run: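 Readout: ONE-Glo luciferase luminescence, 30 min at room temperature. System: Tet-on RORγ CHO, RORE-LUC. Sequence: compound 2 h, doxycycline 1 uM final, 16 h at 37 C.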

Sequence of Retinoic acid receptor RXR-alpha (Homo sapiens) (P19793 whole entry, looked up): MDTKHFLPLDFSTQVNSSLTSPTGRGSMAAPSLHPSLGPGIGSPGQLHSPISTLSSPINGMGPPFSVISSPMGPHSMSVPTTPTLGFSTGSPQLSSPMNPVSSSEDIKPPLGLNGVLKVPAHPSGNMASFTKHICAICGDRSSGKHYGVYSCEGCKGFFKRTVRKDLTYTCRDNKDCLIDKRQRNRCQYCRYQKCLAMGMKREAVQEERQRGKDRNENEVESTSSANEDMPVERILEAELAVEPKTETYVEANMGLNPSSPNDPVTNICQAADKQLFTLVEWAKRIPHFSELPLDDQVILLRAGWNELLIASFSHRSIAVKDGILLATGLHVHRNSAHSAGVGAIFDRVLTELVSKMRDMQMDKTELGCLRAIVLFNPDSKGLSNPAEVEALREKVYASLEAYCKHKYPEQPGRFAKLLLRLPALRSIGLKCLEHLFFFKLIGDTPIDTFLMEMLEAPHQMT
Sequence of Luciferin 4-monooxygenase (Photinus pyralis) (P08659 whole entry, looked up): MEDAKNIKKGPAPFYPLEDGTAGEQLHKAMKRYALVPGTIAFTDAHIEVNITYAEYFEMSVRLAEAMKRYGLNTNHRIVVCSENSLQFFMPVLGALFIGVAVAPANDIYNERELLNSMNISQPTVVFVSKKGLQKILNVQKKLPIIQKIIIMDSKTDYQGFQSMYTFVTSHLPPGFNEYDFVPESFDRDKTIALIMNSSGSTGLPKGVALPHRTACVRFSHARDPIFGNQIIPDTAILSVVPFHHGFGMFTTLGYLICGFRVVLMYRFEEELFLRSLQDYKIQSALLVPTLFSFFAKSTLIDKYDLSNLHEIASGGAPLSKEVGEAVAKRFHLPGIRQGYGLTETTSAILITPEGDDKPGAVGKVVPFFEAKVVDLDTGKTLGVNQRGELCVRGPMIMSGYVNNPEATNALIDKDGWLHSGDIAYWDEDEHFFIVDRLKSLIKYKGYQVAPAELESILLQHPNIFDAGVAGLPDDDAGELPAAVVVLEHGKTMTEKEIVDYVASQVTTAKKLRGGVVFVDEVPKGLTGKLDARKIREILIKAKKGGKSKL

Compound | outcome [1] | outcome [2] | outcome [3] | outcome [4] | outcome [5] | Potency [6] | outcome [7] | Potency [8] | outcome [9] | Potency [10] | Potency [11] | outcome [12] | Potency [13] | Potency [14] | Potency [15] | Potency [16] | Potency [17] | Potency [18] | Potency [19] | Potency [20]
O=C1CCC(N2C(=O)c3ccccc3C2=O)C(=O)N1 (stereo unspecified) | inactive | inactive | inactive | inactive | inactive | inactive | inactive | inactive | inactive | inactive | inactive | inactive | inactive | inactive | inactive | inactive |  |  |  | 
CCCCCCCCC/C=C/CC1CC(=O)OC1=O (stereo unspecified) | inactive | inactive | inactive | inactive | inactive | inactive | inactive | inactive | inactive |  |  |  | inactive | 71.3 µM (active) | inactive | inactive | inactive | inactive |  | 
CN(C)CCC(c1ccccc1)c1ccccn1 (stereo unspecified) | inactive | inactive | inactive | inactive | inactive | inactive | inactive | inactive | inactive | inactive | inactive | inactive | inactive | inactive | inactive | inactive | inactive |  |  | 
CCC(O)OCCCOC (stereo unspecified) | inactive | inactive | inactive | inactive | inactive | inactive | inactive | inactive | inactive |  |  |  | inactive | inactive |  | inactive |  |  | inactive | inactive
CCc1ccc(CCOc2ccc(CC3SC(=O)NC3=O)cc2)nc1 (stereo unspecified) | inactive | inactive | inactive | inactive | inactive | inactive | inactive | inactive | inactive |  |  |  | inactive | 31.7 µM (active) and 24.5 µM (active) | inactive | inactive | inactive |  | inactive | 
CC(C)(C)[C@@H](O)[C@@H](Cc1ccc(Cl)cc1)n1cncn1 | inactive | inactive | inactive | inactive | inactive | inactive | inactive | inactive | inactive | inactive | inactive |  | inactive | inactive |  | inactive |  |  |  | inactive
N[C@@H](Cc1cc(I)c(Oc2cc(I)c(O)c(I)c2)c(I)c1)C(=O)O | inactive | inactive | inactive | inactive | inactive | inactive | inactive | inactive | inactive | inactive | inactive |  | inactive | inactive |  | inactive | inactive | inactive | inactive | 
CC(=O)CC(=O)Nc1ccccc1 | inactive | inactive | inactive | inactive | inactive | inactive | inactive | inactive | inactive | inactive | inactive |  | inactive | inactive |  | inactive | inactive | inactive | inactive | 
